Screening results: PubChem BioAssay, several laboratories
The list is not random: actives were taken first. Their share in the collection is about 11%.
WT yeast gro inh – growth inhibition of WT yeast, mitochondrial fusion screen; mitochondrial fusion phenotypic screen, WT strain; inhibition, % at 10 µM; 2.1% of 190,000 active; AID 1362; in the data active = inhibition above about 58%; tested in S. cerevisiae
Ins promoter up – MIN6 insulin promoter up-regulation; MIN6 insulin promoter-GFP reporter, high-content imaging; stronger effect = higher value; z-score at 5 µM; 0.3% of 190,000 active;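 active = z-score above 3 at 5 µM with at least 500 cells counted in the well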
INS promoter inh – TRM-6 insulin promoter activity inhibition; TRM-6 cells (human fetal islet line), insulin promoter-eGFP reporter, imaging; reporter expression induced with tamoxifen; inhibition, % at 2 µM; 0.9% of 130,000 active; AID 1273;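 active = inhibition above the mean plus 3 SD, with well images judged a real hit on visual review, cut at about 60% in these data, passing the limit was not always enough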
L major viab – inhibitors of Leishmania major promastigote growth. 9% of 200,000 active. inhibition, % at 10 µM. Leishmania major promastigotes, resazurin fluorescence viability; in the data active = inhibition above about 50%;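 note: promastigotes grown with compound for 44 hours at 28 °C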
Autophagy mod – alters autophagy in cells; MEF GFP-LC3 puncta imaging; test concentration mostly 10 µM; calls only at 10 µM (by protocol); 0.98% of 190,000 active; AID 463193;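 active = percentage of spot-positive cells more than 3 SD above its plate mean, without a fluorescence outlier flag or 80% toxicity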
Of the large screens only hits and unclear results are named; the others gave an inactive call; ! = a repeat was not active.

CCC(C)(C)n1nnnc1C(c1ccc2ncccc2c1)N1CCN(c2ccc(O)cc2)CC1 (stereo not given)	none (no result: WT yeast gro inh, INS promoter inh, L major viab, Autophagy mod)
CC(C)CC(=O)NC(c1ccccc1Cl)c1c(O)ccc2ccccc12 (stereo not given)	L major viab 100 (no result: INS promoter inh)
C=CCc1cccc(/C=N/NC(=O)c2ccccc2OC)c1O	L major viab 98.4 (no result: Ins promoter up)
COc1ccc(CN(CCC(c2ccccc2)C2CCOC(C)(C)C2)C(C)=O)cc1 (stereo not given)	L major viab 83
Cn1c(CCc2ccccc2)nnc1SCC(=O)N1CCOCC1	none (no result: Ins promoter up)
C=CCNC(=O)COC(=O)c1ccc(C)c(NC(=O)c2ccco2)c1	INS promoter inh 73
CCOC(=O)N/N=C(\C)c1ccc(C)c([N+](=O)[O-])c1	none
CC1(C(=O)NCCN2CCOCC2)C=CCN1C(=O)c1ccccc1 (stereo not given)	Autophagy mod active
O=C(CCCc1c[nH]c2ccccc12)NCc1cccs1	none (no result: INS promoter inh)
Cc1noc(C)c1CSc1nnc2c(C)cc3ccccc3n12	none (no result: WT yeast gro inh, Ins promoter up)
CC(=O)Nc1ccc(S(=O)(=O)NCC(=O)OCC(=O)N2CCc3ccccc32)cc1	WT yeast gro inh 62
O=C(N1CCN(c2ccc(F)cc2)CC1)C1(c2cccs2)CCOCC1	none (no result: INS promoter inh)
NS(=O)(=O)c1ccc(NC(=S)NCCc2ccccc2)cc1	none (no result: INS promoter inh)
COc1cccc(-n2nnc3c(=O)n(CC(=O)N4CCC(C)CC4)cnc32)c1	none
COc1ccc(/C(C)=N/Nc2ccc(C(=O)O)cc2)cc1OC	L major viab 51
O=C(/C=C/c1cccs1)NC(=S)NNC(=O)Cc1cccs1	L major viab 64 (no result: Ins promoter up)
CC1CCN(CCCCOc2ccc([N+](=O)[O-])cc2)CC1	L major viab 91
O=C(COC(=O)c1ccc2c(=O)n3c(nc2c1)CCC3)Nc1ccc(OC(F)F)cc1	none (no result: INS promoter inh)
Cc1ccc(N2C(=O)CC(N3CCN(C4CCc5ccccc5C4)CC3)C2=O)cc1 (stereo not given)	L major viab 87 (no result: INS promoter inh)
COc1ccc(-c2csc(C3=C(O)CN(Cc4ccc(Cl)cc4)C3=N)n2)cc1OC	L major viab 58
CCC(=O)Nc1ccc(C(=O)CSc2nnc(-c3ccc(NS(C)(=O)=O)cc3)n2C)cc1OC	none
CCc1ccc(NC(=O)Cn2c(=O)n(CCC(=O)NC3CCN(Cc4ccccc4)CC3)c(=O)c3ccccc32)cc1	none (no result: WT yeast gro inh, INS promoter inh, L major viab, Autophagy mod)
CN(C)CCN1C(=O)NC(C)(c2ccc([N+](=O)[O-])cc2)C1=O (stereo not given)	none (no result: INS promoter inh)
NC(=O)CSC1=Nc2ccccc2C2=NC(c3ccccc3)C(=O)N12 (stereo not given)	INS promoter inh 79
COc1ccc(C(=O)NN)cc1	none (no result: WT yeast gro inh, INS promoter inh, L major viab, Autophagy mod)
CCO[C@@H]1OC(C(=O)O)=C[C@H](c2csc3ccccc23)[C@H]1CCCO	none (no result: INS promoter inh)
Cc1ccc(N2C(=O)CC(N(CCc3ccccc3)C(=S)Nc3ccc(N(C)C)cc3)C2=O)cc1 (stereo not given)	none (no result: Ins promoter up)
COc1ccc(-n2cc(CNCCN3CCOC3=O)c(-c3ccccc3Cl)n2)cc1	none (no result: WT yeast gro inh, INS promoter inh, L major viab, Autophagy mod)
CCOC(=O)C1CCCN(C2CC(=O)N(c3ccc(NC(C)=O)cc3)C2=O)C1 (stereo not given)	none
COc1cc(SC#N)ccc1N=Cc1c(C)[nH]n(-c2cccc3ccccc23)c1=O	none
CCCCCc1cc(O)c2c(C)cc(=O)oc2c1	none (no result: INS promoter inh)
Cc1cccc(NC(=O)CSc2nnc(Cc3ccccc3)o2)c1	none
CC(=O)N1CCN(CC(=O)Nc2ccc([N+](=O)[O-])cc2Br)CC1	none
COc1ccc(/C=N/NC(=O)C(=O)NCc2cccnc2)cc1	none
Cc1onc(-c2ccccc2Cl)c1C(=O)Nc1cccc(-c2nc3ncccn3c2C)c1	INS promoter inh 82
O=c1cc(Nc2ccc3c(c2)OCO3)[nH]c(=O)n1-c1ccc(Br)cc1	L major viab 99 (no result: Ins promoter up)
CC1=NN(C(N)=S)C(=O)C1N=Nc1c(C)cc(C)cc1C (stereo not given)	WT yeast gro inh 61 (no result: Ins promoter up)
CCOC(=O)c1c(C)[nH]c(N=Nc2cccc(OC)c2)c1C	none (no result: INS promoter inh)
CCN(CCn1cccn1)C(=O)CC1C(=O)NCCN1Cc1cc(OC)cc(OC)c1 (stereo not given)	none (no result: INS promoter inh)
COc1ccccc1NC(=O)COC(=O)c1ccc2c(c1)nc(C)n2-c1ccccc1	L major viab 57
COc1ccccc1NC(=O)c1ccc(NC(=O)CN2C(=O)CN(C)C2=O)cc1	none (no result: INS promoter inh)
Cc1cc(C)cc(N(C(=O)c2cccs2)C2C=CS(=O)(=O)C2)c1 (stereo not given)	none
Cc1cc(Cl)c(S(=O)(=O)Nc2cccc(O)c2)cc1OCC(N)=O	L major viab 53.2
CCCC(=O)NC(=S)Nc1ccc(Cl)cn1	INS promoter inh 83
O=C(CN1CCN(Cc2ccc3c(c2)OCO3)CC1)Nc1ccc2c(c1)OCO2	L major viab 92
O=C(COc1ccccc1N1C(=O)C2C3C=CC(C3)C2C1=O)c1ccccc1 (stereo not given)	none (no result: WT yeast gro inh, INS promoter inh, L major viab, Autophagy mod)
CC(=O)CCc1oc2c([N+](=O)[O-])cccc2c1-c1ccc(C)o1	WT yeast gro inh 69 (no result: INS promoter inh)
CCSc1ncc(/C=N/Nc2ccc(F)cc2)n1C	L major viab 69 (no result: INS promoter inh)
C=CCNC(=S)Nc1nc2c(cc1C(=O)OCC)CCCC2	none
Cc1cccc(NCC(=O)N/N=C\c2c[nH]c3ccccc23)c1	none (no result: Ins promoter up)
O=[N+]([O-])c1ccc(-c2ccc(/C=N/Nc3nc(N4CCCC4)nc(N4CCCC4)n3)o2)cc1	Autophagy mod active (no result: INS promoter inh)
C=CCN(CC=C)S(=O)(=O)c1ccc(NC(=S)NC(=O)Cc2ccc(OC)cc2)cc1	L major viab 62 (no result: INS promoter inh)
C=CCNC(=O)N[C@@H](Cc1ccccc1)C(=O)OC	none (no result: WT yeast gro inh, INS promoter inh, L major viab, Autophagy mod)
CCc1ccc(C2CC(c3cccc(OC)c3)n3nc(N)nc3N2)cc1 (stereo not given)	none (no result: INS promoter inh, L major viab, Autophagy mod)
CC1=C(C(=O)OCc2ccccc2)C(/C=C/c2ccccc2)N2C(=O)CCSC2=N1 (stereo not given)	L major viab 75
Cc1cc(Nc2ccccc2)c2c([N+](=O)[O-])cc(C)c(C)c2n1	WT yeast gro inh 76
COC(=O)c1sc(N2C(=O)c3oc4ccccc4c(=O)c3C2c2cccs2)nc1C (stereo not given)	Autophagy mod active
CCC(C)(C)NC(=O)C(c1ccc(OC)cc1)N(Cc1ccco1)C(=O)CCC(=O)Nc1cc(C)on1 (stereo not given)	L major viab 96.3
Cc1nn(C(C)C(=O)N/N=C/c2ccc(N(C)C)cc2)c(C)c1[N+](=O)[O-] (stereo not given)	none (no result: WT yeast gro inh, INS promoter inh, L major viab, Autophagy mod)
S=C(Nc1ccc(Nc2ccccc2)cc1)Nc1ccccn1	WT yeast gro inh 81
CN(C)c1ccnc(SCc2ccccc2Cl)c1C#N	INS promoter inh 72.7
CCN(CC)c1ccc(/C=C(\C#N)c2ccccn2)cc1	WT yeast gro inh 68.1
COc1ccc(C2=C(CN(C)C)C(c3ccccc3)c3ccccc3O2)cc1 (stereo not given)	L major viab 100!
Cc1nc(Nc2ccc(F)cc2)[nH]c(=O)c1CCC(C)C	Ins promoter up inconclusive, L major viab 53.4
CCN1C(=O)/C(=C\c2nc3ccccc3c(=O)n2-c2ccccc2)c2ccccc21	L major viab 77
CC(C)(C)NS(=O)(=O)c1ccc(CCC(=O)Nc2cc(Cl)ccc2Oc2ccccc2)cc1	Ins promoter up inconclusive, L major viab 98
O=C(Cn1[nH]c(=O)c2ccccc2c1=O)NC1CCCCCC1	none
Cc1onc(-c2c(Cl)cccc2Cl)c1C(=O)NCCCN1CCOCC1	L major viab 88
COc1ccc(NC(C)=O)cc1NC(=O)CSc1nc2ncccc2[nH]1	none (no result: INS promoter inh)
